# Over roughly 33,000 sequences, “E-score (-0.5 to 0.5)” has its median near -0.012; the highest 2% begin near 0.27. What follows is part of a selection rich in the highest values, with near analogues and random picks from the rest.
# Biological target: T1, Vhr1 (UniProt P40522)
# T1 sequence: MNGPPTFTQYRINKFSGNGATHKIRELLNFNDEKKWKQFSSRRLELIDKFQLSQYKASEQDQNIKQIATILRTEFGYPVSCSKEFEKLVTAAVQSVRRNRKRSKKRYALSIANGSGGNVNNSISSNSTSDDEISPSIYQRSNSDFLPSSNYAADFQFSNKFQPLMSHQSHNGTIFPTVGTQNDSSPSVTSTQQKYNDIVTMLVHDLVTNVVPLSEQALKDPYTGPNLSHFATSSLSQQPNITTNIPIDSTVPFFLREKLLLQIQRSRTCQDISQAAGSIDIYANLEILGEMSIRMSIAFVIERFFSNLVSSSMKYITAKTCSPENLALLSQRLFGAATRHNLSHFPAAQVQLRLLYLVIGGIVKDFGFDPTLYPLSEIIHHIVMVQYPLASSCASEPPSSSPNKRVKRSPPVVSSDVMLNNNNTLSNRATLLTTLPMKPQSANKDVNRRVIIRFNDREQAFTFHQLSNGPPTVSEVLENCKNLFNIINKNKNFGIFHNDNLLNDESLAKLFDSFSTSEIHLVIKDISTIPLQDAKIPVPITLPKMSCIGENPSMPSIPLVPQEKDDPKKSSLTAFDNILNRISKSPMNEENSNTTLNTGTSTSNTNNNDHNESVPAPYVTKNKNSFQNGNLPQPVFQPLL
# Experiment: PBM E-score (8-mer binding enrichment) (E-score (-0.5 to 0.5)); higher = stronger / more preferred TF binding
# Conditions: protein concentration: 200 nM; construct: GST-full length
# Method: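 Universal 'all 10-mer' protein binding microarrays (Agilent AMADID 015681) probed with GST-tagged S. cerevisiae TFs (full-length or DBD) made by in vitro transcription/translation (PURExpress), about 100-200 nM. Bound TF was detected with fluorescent anti-GST. Each ungapped 8-mer (which stands for itself and its reverse complement) is scored by the PBM enrichment score (E-score), a modified Wilcoxon-Mann-Whitney statistic from -0.5 to +0.5, computed with the Universal PBM Analysis Suite. Scale: above 0.35 generally sequence-specific binding.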
row,Sequence,PBM E-score
1,CCGCCCCG,0.365
2,AGGTCATA,0.0299
3,TCTGCCAA,-0.205
4,GGAGGGGA,0.219
5,ACCTCACG,-0.0286
6,CAGACGGC,-0.0191
7,CCAAGTCG,0.00863
8,CCCTATCC,-0.0379
9,CAGAATCA,0.313
10,ACCTCGAC,-0.00505
11,CGACTCCA,0.4
12,GTAGCTTA,0.00186
13,AATATATA,0.157
14,GATTGGCA,-0.056
15,AAGCTAGT,-0.0022
16,CGACTCCC,0.321
17,CTTGACTC,0.262
18,CTAATATA,-0.0362
19,AAGTCACC,0.301
20,CTACTATC,0.277
21,AGCCTGAC,-0.0744
22,CTTCATTC,-0.0777

row,Sequence,PBM E-score
1,ACTTCGGA,-0.00447
2,CACCTGCA,0.0182
3,CCTCTCGA,-0.142
4,ACGACCCT,-0.139
5,AGGTAATC,0.104
6,CAGTACTC,0.117
7,ATATGGAA,0.178
8,CGCGGTCC,-0.137
9,TGATGGAA,0.0625
10,ACCCATGC,0.273
11,ACTATGAG,0.181
12,AAACTGGG,-0.192
13,CCCGAGTA,0.184
14,ATGATTGG,0.178
15,AATCAAAT,-0.0562
16,CACACACA,0.276
17,AAGAATGG,-0.12
18,CCGTCACA,-0.0936
19,ACAGTCAC,0.242
20,ATGCATAG,0.013
21,AGTCTAAG,-0.0818
22,CCAGCATA,0.0195

row,Sequence,PBM E-score
1,ACGTTGCA,-0.0853
2,CCGAGTCA,0.451
3,GTTCATGA,0.142
4,CTCAGACC,-0.00267
5,CAGTACCC,0.103
6,CCAGCTGG,0.301
7,CAGTTACG,-0.125
8,CGCGCGCG,0.286
9,ACCATGAC,0.307
10,CAAAACAA,-0.13
11,AGCGGGGA,-0.0182
12,ACCCACTG,0.22
13,GCGACTCA,0.477
14,AGAGTCGC,0.338
15,CCTCGCGC,-0.0292
16,ACCCATAT,0.296
17,AGTCATTG,0.389
18,GCCATAGC,-0.0742
19,GCGATTGA,-0.121
20,GGCAGTGA,0.0755
21,CTCCTCTA,-0.189
22,ACGCACAG,0.04

row,Sequence,PBM E-score
1,AGTCAGCG,0.347
2,GACAGACA,0.294
3,GTTTATAA,-0.168
4,AGGAGTGA,0.00535
5,GTAGCATA,0.079
6,GTGATATA,0.0452
7,CATACTCG,0.18
8,TCTGGTCA,0.0764
9,GAGTCCGC,0.224
10,TGCAATAA,-0.0029
11,GCTTGCAA,0.0649
12,CCTTCGCC,-0.031
13,ACGGTAAC,0.0764
14,AATCAAGG,0.0679
15,AAATCATA,0.227
16,AACCCTCC,-0.129
17,CACCAGAC,0.309
18,AAGCGATT,-0.0711
19,AGAAAATA,-0.0162
20,AAGTCACT,0.209
21,CAATCTAA,-0.13
22,ACATAACA,0.0352

row,Sequence,PBM E-score
1,GGGACACC,-0.0207
2,ACAGCACG,0.118
3,CCGCCTTC,0.0298
4,AGGATGAC,0.112
5,ACACACGC,0.183
6,AACTGAAT,0.00051
7,ACAATCGT,0.0768
8,CGCGAATC,0.193
9,CGTAATTA,-0.128
10,CGTGACTC,0.472
11,TCACCCAA,0.177
12,AGCACCAG,-0.0111
13,GACTCGCC,0.276
14,CTTAACCC,-0.213
15,CTCACTGC,-0.102
16,AGTCTGCC,0.0302
17,GTTCTTGA,-0.0686
18,GGTGAGTA,0.282
19,GACAGACC,-0.067
20,ACGTCCAG,-0.147
21,TACGTTGA,0.0682
